Values joined by “and” are separate entries in the source; they are usually repeats but may differ in a detail not shown here. Equal entries are not always repeated. About 2,000 (36%) of roughly 5,500 compounds were called active. Not shown: some 18% with an inconclusive outcome. The list shows a part of the results. A number with no mark means an inactive call. No stated cut-off is given here; in the data, active means normalized growth mostly below about 0.91 (no sharp cut-off); inconclusive means no clear call, values can overlap the other calls; inactive means mostly above about 0.92.
Test: chemical genetic growth profiling, strain panel (AID 1159580);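 further: tested at 20 µM; growth read once vehicle control cultures reached saturation at 30 °C; 1 = growth at the plate median or of vehicle wells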
Settings: S. cerevisiae deletion strains, growth OD

Q: What does the source list for `CC[C@H](C)C(=O)O[C@H]1C[C@@H](C)C=C2C=C[C@H](C)[C@H](CC[C@@H]3C[C@@H](O)CC(=O)O3)[C@H]21`?
A: normalized growth (locus YAL013W, strain DEP1, stronger effect = lower value): 0.982; normalized growth (locus YAL021C, strain ccr4, stronger effect = lower value): 0.82 (active); normalized growth (locus YAL026C, strain drs2, stronger effect = lower value): 0.994; normalized growth (locus YAL030W, strain snc1, stronger effect = lower value): 1.01; normalized growth (locus YBL061C, strain skt5, stronger effect = lower value): 1; normalized growth (locus YBR009C, strain hhf1, stronger effect = lower value): 1.02; normalized growth (locus YBR021W, strain FUR4, stronger effect = lower value): 1.04; normalized growth (locus YBR023C, strain chs3, stronger effect = lower value): 1.01; normalized growth (locus YBR171W, strain sec66, stronger effect = lower value): 1; normalized growth (locus YBR229C, strain ROT2, stronger effect = lower value): 0.944; normalized growth (locus YBR231C, strain swc5, stronger effect = lower value): 0.915; normalized growth (locus YBR279W, strain paf1, stronger effect = lower value): 1.01; normalized growth (locus YCL011C, strain gbp2, stronger effect = lower value): 1.01; normalized growth (locus YCL016C, strain dcc1, stronger effect = lower value): 0.999; normalized growth (locus YCL029C, strain bik1, stronger effect = lower value): 0.991; normalized growth (locus YCL061C, strain MRC1, stronger effect = lower value): 0.997; normalized growth (locus YCL069W, strain vba3, stronger effect = lower value): 1.01; normalized growth (locus YCR088W, strain abp1, stronger effect = lower value): 0.998; normalized growth (locus YDL005C, strain med2, stronger effect = lower value): 0.982; normalized growth (locus YDL035C, strain GPR1, stronger effect = lower value): 0.961; normalized growth (locus YDL040C, strain nat1, stronger effect = lower value): 1.01; normalized growth (locus YDL074C, strain BRE1, stronger effect = lower value): 1; normalized growth (locus YDL101C, strain DUN1, stronger effect = lower value): 0.977; normalized growth (locus YDL134C, strain PPH21, stronger effect = lower value): 0.971; normalized growth (locus YDL185W, strain tfp1, stronger effect = lower value): 0.977; normalized growth (locus YDL192W, strain arf1, stronger effect = lower value): 0.983; normalized growth (locus YDR001C, strain nth1, stronger effect = lower value): 1; normalized growth (locus YDR069C, strain doa4, stronger effect = lower value): 1.01; normalized growth (locus YDR101C, strain arx1, stronger effect = lower value): 1.02; normalized growth (locus YDR137W, strain rgp1, stronger effect = lower value): 1.28 [resistant] (active); normalized growth (locus YDR150W, strain NUM1, stronger effect = lower value): 0.967; normalized growth (locus YDR159W, strain sac3, stronger effect = lower value): 1.02; normalized growth (locus YDR162C, strain NBP2, stronger effect = lower value): 0.951; normalized growth (locus YDR195W, strain ref2): 1.06; normalized growth (locus YDR297W, strain sur2, stronger effect = lower value): 0.997; normalized growth (locus YDR318W, strain mcm21, stronger effect = lower value): 0.996; normalized growth (locus YDR334W, strain swr1, stronger effect = lower value): 0.954; normalized growth (locus YDR335W, strain msn5, stronger effect = lower value): 1; normalized growth (locus YDR388W, stronger effect = lower value): 0.996; normalized growth (locus YDR392W, strain spt3, stronger effect = lower value): 0.983; normalized growth (locus YDR502C, strain sam2, stronger effect = lower value): 0.969; normalized growth (locus YEL003W, strain gim4, stronger effect = lower value): 1; normalized growth (locus YEL037C, strain rad23, stronger effect = lower value): 1; normalized growth (locus YEL061C, strain CIN8 (second series), stronger effect = lower value): 1; normalized growth (locus YEL061C, strain CIN8, stronger effect = lower value): 0.979; normalized growth (locus YER015W, strain faa2, stronger effect = lower value): 1.01; normalized growth (locus YER016W, strain bim1, stronger effect = lower value): 1; normalized growth (locus YER110C, stronger effect = lower value): 0.974; normalized growth (locus YER111C, strain swi4, stronger effect = lower value): 1.01; normalized growth (locus YER155C, strain BEM2 (second series), stronger effect = lower value): 1.01; normalized growth (locus YER155C, strain BEM2, stronger effect = lower value): 0.986; normalized growth (locus YER167W, strain BCK2, stronger effect = lower value): 0.942; normalized growth (locus YFR010W, strain ubp6, stronger effect = lower value): 1.02; normalized growth (locus YGL078C, strain dbp3, stronger effect = lower value): 0.984; normalized growth (locus YGL086W, strain mad1, stronger effect = lower value): 0.968; normalized growth (locus YGL167C, strain pmr1, stronger effect = lower value): 0.998; normalized growth (locus YGL173C, strain kem1, stronger effect = lower value): 1.01; normalized growth (locus YGL227W, strain vid30, stronger effect = lower value): 0.996; normalized growth (locus YGL240W, strain doc1, stronger effect = lower value): 1.04; normalized growth (locus YGL248W, strain PDE1, stronger effect = lower value): 0.974; normalized growth (locus YGL253W, strain hxk2, stronger effect = lower value): 0.996; normalized growth (locus YGR078C, strain PAC10, stronger effect = lower value): 0.996; normalized growth (locus YGR135W, strain pre9, stronger effect = lower value): 0.942; normalized growth (locus YGR229C, strain SMI1, stronger effect = lower value): 0.95; normalized growth (locus YGR252W, strain gcn5, stronger effect = lower value): 0.878; normalized growth (locus YHR013C, strain ard1, stronger effect = lower value): 1.04; normalized growth (locus YHR027C, strain rpn1, stronger effect = lower value): 1.01; normalized growth (locus YHR030C, strain SLT2, stronger effect = lower value): 0.985 and 0.963; normalized growth (locus YHR079C, strain IRE1 (second series), stronger effect = lower value): 0.995; normalized growth (locus YHR079C, strain IRE1, stronger effect = lower value): 0.992; normalized growth (locus YHR094C, strain hxt1, stronger effect = lower value): 0.989; normalized growth (locus YHR129C, strain ARP1, stronger effect = lower value): 0.996; normalized growth (locus YHR142W, strain chs7, stronger effect = lower value): 1; normalized growth (locus YHR200W, strain rpn10, stronger effect = lower value): 0.994; normalized growth (locus YIL066C, strain RNR3, stronger effect = lower value): 0.965; normalized growth (locus YIL073C, strain SPO22, stronger effect = lower value): 0.823; normalized growth (locus YIL125W, strain kgd1, stronger effect = lower value): 0.974; normalized growth (locus YIR030C, strain dcg1, stronger effect = lower value): 0.976; normalized growth (locus YJL092W, strain hpr5, stronger effect = lower value): 1; normalized growth (locus YJL095W, strain BCK1 (second series), stronger effect = lower value): 1.01; normalized growth (locus YJL095W, strain BCK1, stronger effect = lower value): 0.988 and 0.96; normalized growth (locus YJL115W, strain asf1, stronger effect = lower value): 1.01; normalized growth (locus YJL129C, strain trk1, stronger effect = lower value): 0.997; normalized growth (locus YJL134W, strain LCB3, stronger effect = lower value): 0.979; normalized growth (locus YJL154C, strain vps35, stronger effect = lower value): 1.01; normalized growth (locus YJL164C, strain tpk1, stronger effect = lower value): 1; normalized growth (locus YJL166W, strain qcr8, stronger effect = lower value): 1.01; normalized growth (locus YJL168C, strain set2, stronger effect = lower value): 0.996; normalized growth (locus YJL187C, strain SWE1 (second series), stronger effect = lower value): 0.989; normalized growth (locus YJL187C, strain SWE1, stronger effect = lower value): 1; normalized growth (locus YJR043C, strain POL32, stronger effect = lower value): 1.04; normalized growth (locus YJR066W, strain TOR1, stronger effect = lower value): 0.915
